Source: PubChem BioAssay (NCI)
Values joined by “and” are separate entries in the source; they are usually repeats but may differ in a detail not shown here. Equal entries are not always repeated. About 83,000 compounds went through this panel and 20% of them were active in at least one assay; those are over-represented in the sample as a whole.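 48-hour exposure, single concentration, 96-well plates; percent growth endpoint where 0 means no net growth. Active: below 10.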 Active and inactive are the calls of the source.

These compounds were tested on MDA-MB-468 breast (assay: NCI-60 one-dose screen, 48 h (100 = growth as untreated, 0 = no growth, -100 = all killed)). Conditions: 10 µM unless noted.

SMILES | growth
COc1cc(/C=C/C(=O)c2cccc(-n3cc(-c4cc(OC)c(OC)c(OC)c4)[nH]c3=O)c2)cc(OC)c1OC | 27.7% (inactive)
Cc1ccc(C(=O)c2ccccc2)c(C)c1 | 111% (inactive)
CC1(c2ccccc2)OC1C(=O)O (stereo unspecified) | 99.2% (inactive)
Nc1nc2c(c(=O)[nH]1)C1(C(=O)Nc3ccccc31)c1c(nc(N)[nH]c1=O)N2 | 101% (inactive)
O=C1OCC2=C1C(c1ccc(Cl)c(Cl)c1)c1cc3c(cc1N2CCO)CCC3 (stereo unspecified) | 22.9% (inactive)
COc1cc(/C=C/C(=O)c2ccc(NC(=O)CSc3nnc(-c4cc(-c5ccccc5)nc5ccccc45)n3-c3ccccc3)cc2)cc(OC)c1OC | 81.5% (inactive)
COc1ccc(C(=O)N2NC(=O)/C(=C/c3ccc(Br)cc3)N=C2c2ccccc2)cc1 | 91.8% (inactive)
COC(=O)c1nc(-c2ccccc2)oc1S(=O)(=O)NCC(c1ccc(Cl)cc1)N1CCOCC1 (stereo unspecified) | 29.9% (inactive)
CC(=O)Oc1cc(C(=O)O)cc(OC(C)=O)c1OC(C)=O | 98.6% (inactive) and 108% (inactive)
O=C(N/N=C/c1ccc(Cl)cc1Cl)c1ccc2nc(-c3ccc(Cl)cc3)[nH]c2c1 | -44.1% (active)
N#Cc1c(N)nc(N)nc1Nc1ccc(Br)cc1 | 89.6% (inactive)
O=C1c2cc3c(cc2-c2c1c1ccc(F)cc1c(=O)n2CCCNCCO)OCO3 | -70.8% (active)
CCCCCCCCCCCC(=O)OCCNC(=O)C[n+]1ccccc1 | 101% (inactive)
CCN1CCN(Cc2cn(CC(=O)Nc3ccc4c(ccn4Cc4ccccc4)c3)nn2)CC1 | 97.2% (inactive)
Cc1ccccc1NC(=O)N/C(N)=N/c1nc(-c2cccc([N+](=O)[O-])c2)cs1 | 6.27% (active)
CNC(=O)c1c(NC(=O)c2cccc(C(F)(F)F)c2F)sc2c1CCC(=O)C2 | 0.936% (active)
CCNC(=O)Oc1ccc(/C(=C(\C)c2ccccc2)c2ccc(OCCN(CC)CC)cc2)cc1 | 79.3% (inactive)
COc1ccc([C@@H]2[C@@H](Cl)C(=O)N2c2cc(OC)c(OC)c(OC)c2)cc1C | 18.9% (inactive)
CC(=O)[C@H]1CC[C@H]2[C@@H]3CC[C@H]4CC=CC[C@]4(C)[C@H]3CC[C@]12C | 84.7% (inactive)
CCOC(=O)C(CC(=O)O)=C(C(=O)OCC)C(=O)OCC | 97.1% (inactive)
O=C1CC(=NCC(=O)n2c(-c3ccccc3)nc3ccccc32)NN1 | 94% (inactive)
CC(C)SC1=NC(=C(C(=N1)NC2=ClC=CC=C2)C#N)C3=CC=CC=C3 | 43% (inactive)
Cc1cc([C@@H](C)Nc2ccccc2C(=O)O)c2nc(N3CCOCC3)cc(=O)n2c1 | 9.76% (active)
O=C(O)/C=C\C(=O)Nc1cccc2ccccc12 | 92.2% (inactive) and 111% (inactive)
C=C1CC[C@@H]2[C@]3(C)COC(c4ccccc4)O[C@@H]3CC[C@@]2(C)[C@@H]1C/C=C1/C(=O)OC[C@H]1O (stereo partly specified) | 91.4% (inactive)
COc1cc(OC)cc(-c2n/c(=C\c3c(O)[nH]c4ccc(Cl)cc34)cc3c2=Nc2ccccc2-3)c1 | 98.1% (inactive)
